Screening results: PubChem BioAssay, National Center for Advancing Translational Sciences (NCATS)
FLuc modulator – qHTS profiling assay for firefly luciferase inhibitor/activator using purifed enzyme and Km concentrations of substrates (counterscreen for miR-21 project); Luciferin 4-monooxygenase (Photinus pyralis), P08659; purified FLuc, Km substrates, luminescence inhibition; Potency, µM (titrated, usually from 57.5 µM), for inactives: at the top dose activity change, negative = inhibition, actives largely listed as inhibitors; 360,000 tested, 6.9% active;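 note: plate controls were vehicle for no effect and reference inhibitor for full effect; nearly all actives have a fitted effect of over 55% in size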
Target sequence (P08659 whole entry, looked up): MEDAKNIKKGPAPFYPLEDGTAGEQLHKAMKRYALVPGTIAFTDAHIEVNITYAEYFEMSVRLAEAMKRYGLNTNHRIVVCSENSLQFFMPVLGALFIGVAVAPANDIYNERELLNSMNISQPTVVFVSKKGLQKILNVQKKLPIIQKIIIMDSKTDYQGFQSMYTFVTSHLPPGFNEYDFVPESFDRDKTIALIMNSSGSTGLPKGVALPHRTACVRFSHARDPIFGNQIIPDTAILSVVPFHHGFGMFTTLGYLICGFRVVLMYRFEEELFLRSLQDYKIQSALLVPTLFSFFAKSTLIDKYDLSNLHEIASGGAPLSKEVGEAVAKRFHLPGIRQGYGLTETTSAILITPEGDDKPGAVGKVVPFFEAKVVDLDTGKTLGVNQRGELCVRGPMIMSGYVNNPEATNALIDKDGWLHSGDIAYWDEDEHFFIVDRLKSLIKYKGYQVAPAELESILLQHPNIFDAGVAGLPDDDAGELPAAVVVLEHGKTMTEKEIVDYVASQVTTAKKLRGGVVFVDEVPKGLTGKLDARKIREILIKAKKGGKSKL
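Biochemical qHTS of compounds, final roughly 60 µM downward over six points, against 10 nM purified firefly luciferase using Km concentrations of substrates (10 uM D-luciferin, 10 uM ATP) in Tris acetate pH 7.5 buffer; luminescence output.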
ELG1 genotoxic – qHTS screen for small molecules that induce genotoxicity in human embryonic kidney (HEK293T) cells expressing luciferase-tagged ELG1. HEK293T ELG1-luciferase reporter, luminescence, 16 h. Potency, µM (highest dose often 46 µM), inactives show at the top dose activity change, positive = activation, usual class: activators. 330,000 tested, 1.3% active; note: % of control where 0% means no effect; nearly all actives have a fitted effect of over 60% in size
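Step 1: seed 2,000 HEK293T ELG1-luciferase cells per well. Step 2: add compound or DMSO, incubate 16 hr at 37 °C. Step 3: ONE-Glo, 30 min at room temperature, read luminescence.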
ELG1 DNA repair – qHTS screen for small molecules that inhibit ELG1-dependent DNA repair in human embryonic kidney (HEK293T) cells expressing luciferase-tagged ELG1; HEK293T ELG1-luciferase reporter, luminescence, 16 h; DNA damage induced by 5-fluorouridine; 330,000 tested, 2.3% active; AID 504467, 2011; Potency, µM (series often up to 46.1 µM), for inactives: at the top dose activity change, negative = inhibition, actives largely listed as inhibitors; note: % is set by controls: 0 for no effect and ±100 for the full control effect; nearly all actives have a fitted effect of over 55% in size
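Step one: seed 2,000 cells per well. Step two: pin-transfer compound or DMSO alongside 5-fluorouridine. Step three: incubate 16 hr, 37 °C, 5% CO2. Step four: add ONE-Glo, wait 30 min, read luminescence.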
NPC1 promoter act – qHTS Assay for NPC1 Promoter Activators; Huh7 NPC1 promoter luciferase reporter, 24 h; Potency, µM (titrated, usually from 9.22 µM), without a hit: at the top dose activation, usual class: activators; 320,000 tested, 2.4% active; AID 485313, 2010; note: % of control where 0% means no effect; nearly all actives have a fitted effect of over 60% in size
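Stable NPC1-promoter luciferase Huh7 line; cpd (DMSO) 24 h, 37 °C, 5% CO2; Amplite luciferase reagent 10 min RT; luminescence readout. qHTS format.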
SMN2 splice enh – qHTS Assay for Enhancers of SMN2 Splice Variant Expression | AID 1458, 2008 | HEK293 SMN2-luciferase splicing reporter, luminescence, 30-36 h | Potency, µM (highest dose often 46.1 µM), inactives show at the highest dose activity change, positive = activation, most hits filed as activators | 210,000 tested, 2.8% active; note: % of control where 0% means no effect; nearly all actives have a fitted effect of over 55% in size
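HEK293 cells carry an SMN2 minigene-luciferase reporter in which exon 7 inclusion puts luciferase in frame. Cells were seeded at 2000 cells/well, attached for 10-12 hours, then exposed to compounds for 30-36 hours at 37C before ONE-Glo luminescence.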
Rab9 prom act – qHTS Assay for Rab9 Promoter Activators; 320,000 tested, 2.8% active; Huh7 Rab9 promoter-luciferase reporter, luminescence, 24 h; Potency, µM (top dose mostly 9.22 µM), for inactives: at the top dose activation, negative = inhibition, usual class: activators; note: % of control where 0% means no effect; nearly all actives have a fitted effect of over 60% in size
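Huh7 reporter line, Rab9 promoter upstream of luciferase. Compound exposure 24 h at 37 °C in reduced-serum medium with 10% FBS. Read-out: luminescence.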
Starred values were filed as active, the others as inactive; ? = inconclusive; / = not tested or not shown; [ ] = dose if it differs, or a comment. In the library only some 9.2% were active in any assay of this set; here they are far more common. Calls come from the whole dose curve; as a rule, active = well fitted curve in the direction sought with a large enough effect; inconclusive = small, poorly fitted or top-dose-only effect, or another doubt; inactive = no such curve, though single readings can be large; an effect the other way counts as inactive or inconclusive. Potency is the fitted concentration of half-maximal effect.

SMILES | FLuc modulator | ELG1 genotoxic | ELG1 DNA repair | NPC1 promoter act | SMN2 splice enh | Rab9 prom act
Cc1ccc(/C(N)=N/OC(=O)Cc2cccs2)cc1 | 9.5µM* | ? | ? | ? | 1% | ?
CCOC(=O)C1=C(O)c2ccccc2C(=O)/C1=C\c1ccc(CC)cc1 | 3.4µM* | -6% | 20% | 2% | ? | 2%
CC(=O)Nc1cccc(C(=O)/C=C/c2ccc(C)cc2)c1 | 4.8µM* | 9% | -14% | 0% | -4% | -6%
Cc1ccc(NC(=O)Nc2nc3ccc(S(C)(=O)=O)cc3s2)cc1 | -2% | -1% | -4% | -2% | / | -3%
CCc1nc2sc3c(c2c(=S)[nH]1)CC(C)(C)OC3 | -10% | 0% | 11% | 15% | / | 9%
CC(=O)Nc1cc(NC(C)=O)cc(C(=O)OCC(=O)c2ccc3c(c2)OCO3)c1 | -3% | 29% | ? | -3% | / | 1%
COc1ccc(NS(=O)(=O)c2ccc3nc(COc4ccc5ccccc5c4)[nH]c3c2)cc1 | -7% | -6% | 23µM* | 0% | / | 2%
NC(=O)N/N=C/c1ccc(N2CCOCC2)s1 | ? | 8% | -12% | 0% | 10% | 2%
COc1cccc(NC(=O)c2oc3ccc(S(=O)(=O)N4CCC5(CC4)OCCO5)cc3c2C)c1 | 1% | / | / | / | / | /
O=C(Nc1ccc2c(c1)C(=O)N(CC1CCCO1)C2=O)c1cccc(Br)c1 (stereo unspecified) | 11µM* | -4% | -22% | 0% | -17% | 11%
CCCOc1ccc(CNC(=O)c2ccc3c(c2)N(Cc2ccccc2)CCS3)cc1 | -10% | / | / | / | 9% | /
COc1cc(NC(=O)c2cc(-c3ccccc3)on2)cc(OC)c1OC | -2% | -8% | ? | -3% | / | -3%
CC(C)(C)OC(=O)C[C@H]1C/C=C\C[C@@H](CC(=O)N[C@@H](CO)Cc2ccccc2)C(=O)NC[C@@H](c2ccccc2)OC1=O | / | 0% | ? | / | / | /
CC(C)c1ccccc1NC(=O)c1ccc2ncsc2c1 | ? | 13% | ? | 2% | / | -2%
CN(c1ccc(C(=O)Nc2ccc3c(c2)OCCO3)cc1)S(C)(=O)=O | 7.6µM* | ? | ? | 2.2µM* | 11µM* | 1.6µM*
Cc1ccc(CN(c2ccc(C(=O)Nc3ccc4c(c3)OCO4)cc2)S(C)(=O)=O)cc1 | -16% | -3% | -13% | -3% | -1% | -1%
C=CCn1c(COc2cccc(C)c2)nnc1SCC(=O)c1c[nH]c2c(CC)cccc12 | 0% | -1% | 22% | 1% | 2% | 1%
COc1ccc(C(=O)Nc2cc3c4c(c2)C(C)C(=O)N4CCC3)cc1 (stereo unspecified) | 12µM* | ? | ? | 10% | / | 20%
Cc1ccc(N=c2ssnc2Cl)cc1 | 21µM* | -7% | ? | 1% | -11% | 7%
COc1ccc(OCC(=O)Nc2cccc(-c3nc4ccccc4[nH]3)c2)cc1 | 9.5µM* | -2% | ? | ? | ? | 30%
Cc1cc(=O)n2nc(N3CCCC(C(=O)NCc4ccccc4C)C3)sc2n1 (stereo unspecified) | -1% | 5% | 2% | -3% | / | 6%
COc1ccc([C@H]2CC(=O)C=C(c3cccc(OC)c3OC)C2)cc1OC | -10% | -7% | 9.2µM* | -4% | / | 2%
Cc1cccc2c1NC(=O)C21OCC(CO)([N+](=O)[O-])CO1 (stereo unspecified) | 0% | 0% | ? | -1% | / | -1%
COc1ccc(OC)c(S(=O)(=O)N2CCN(CC(O)COc3ccc(C#N)cc3)CC2)c1 (stereo unspecified) | 0% | -13% | ? | -6% | / | -7%
Cc1nc2sc3c(c2c(=N)n1N)CCCC3 | -4% | 0% | -2% | -8% | -7% | -10%
SMILES | FLuc modulator | ELG1 genotoxic | ELG1 DNA repair | NPC1 promoter act | SMN2 splice enh | Rab9 prom act
CC(C)Oc1ccc(CNC(=O)C2CCN(C(=O)N3CCOc4ccc(Cl)cc43)CC2)cc1 | -12% | / | / | / | / | /
CC(C)n1cnc2c(oc3ccccc32)c1=O | 17µM* | 14% | ? | 7% | / | 11%
O=c1oc2ccccc2c(N2CCOCC2)c1[N+](=O)[O-] | 0% | 2% | 6% | -7% | -23% | -5%
C/C(=N\NC(=O)C1CC1)c1ccc2c(c1)OCCO2 | -12% | 15% | ? | 9% | 54% | -32%
COc1ccc(F)cc1S(=O)(=O)NCC(c1ccco1)N1CCc2ccccc2C1 (stereo unspecified) | -2% | -2% | -4% | 1% | / | -7%
CC(=O)c1cccc(NC(=O)c2cc(-c3ccc4c(c3)OCCO4)on2)c1 | 0.15µM* | / | / | / | / | /
O=C(CCCc1cccs1)Nc1nccs1 | -17% | 1% | ? | 4% | 8% | 15%
CC1CN(C(=O)CSc2nnc(NC(=O)NC(C)(C)C)s2)CC(C)O1 (stereo unspecified) | 24µM* | 4% | 15% | -1% | / | -4%
COc1cc(OC)c(-c2nc(-c3ccncc3)no2)cc1OC | -1% | -3% | ? | 0% | / | 2%
O=C(Nc1ccc(Cl)cc1)Nc1cccc(C(=O)O)c1 | 0.067µM* | -9% | ? | 0.089µM* | / | 0.25µM*
c1csc(Cc2nn3c(-c4ccncc4)nnc3s2)c1 | 5% | -19% | 10µM* | 9% | -5% | -5%
COc1ccc(S(=O)(=O)NCCc2sc(-c3cccnc3)nc2C)c(F)c1 | -1% | / | / | / | / | /
Cc1cc(C)nc(N/N=C/c2sccc2C)n1 | ? | 13% | ? | 9% | ? | 4%
CC(=O)Nc1ccc(S(=O)(=O)N2CCN(CC(O)COc3ccc4ccccc4c3)CC2)cc1 (stereo unspecified) | 2% | -6% | -20% | -2% | / | -6%
Cc1ccc(OCCSc2nc3ccccc3n2CCC(=O)O)cc1C | ? | / | / | / | -1% | /
Cc1ccc(-c2nc(-c3ccccc3)no2)c(Cl)c1 | 0.085µM* | 0.26µM* | ? | 2.8µM* | -30% | 4µM*
Cc1ccc(O)c(Nc2c3ccccc3nc3ccccc23)c1 | ? | -9% | 8.2µM* | -2% | / | 0%
COc1ccc(N2CC(C)Cn3c2nc2c3c(=O)n(Cc3ccc(F)cc3)c(=O)n2C)c(OC)c1 (stereo unspecified) | 1% | -8% | 16µM* | -6% | -11% | -7%
Cn1ccnc1SCC(=O)NC1CCCC1 | 0% | -2% | 21% | 0% | / | 5%
COC(=O)CSc1nnc(-c2ccc(OC)c(OC)c2)o1 | -23% | 1% | -15% | -5% | 1% | -2%
Cc1cccn2cc(-c3cccc(NS(=O)(=O)c4ccc(Cl)c(Cl)c4)c3)nc12 | 9.5µM* | / | / | / | 9% | /
COc1ccc(NC(=O)CSc2nccn2Cc2ccco2)c(OC)c1 | 19µM* | ? | ? | 21% | / | ?
CCCC(=O)Nc1sc2c(c1C(=O)OCC)CC(C)(C)OC2 | 0% | -1% | 7.3µM* | -4% | 2% | -2%
